The list is not random: actives were taken first. Their share in the collection is about 3.4%.
sPLA2-III inh = human group III sPLA2 inhibitors, primary screen, biochemical, QFRET, BODIPY PC-A2 liposome substrate | inhibition, % at 12.2 µM | QFRET BODIPY PC-A2 liposome hydrolysis, fluorescence | Group 3 secretory phospholipase A2 (Homo sapiens), Q9NZ20 | hit rate 0.56% among 370,000;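 active = inhibition above mean plus 3 SD of compounds lying within the high and low control bounds, cut at about 19% in these data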;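 note: 0% = median of test compound wells and 100% = no enzyme DMSO wells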
ADAM17 inh = ADAM17 inhibitors, primary screen, biochemical, QFRET; hit rate 0.83% among 370,000; inhibition, % at 6.95 µM; recombinant ADAM17, EDANS/DABCYL FRET peptide cleavage; AID 720648, 2013; Disintegrin and metalloproteinase domain-containing protein 17 (Homo sapiens), P78536;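 active = inhibition above the mean of compounds lying between control limits plus 3 SD, set per campaign, cut at about 8.5% in these data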;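 note: 0% = DMSO-only wells as the low control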
KLK7 zymogen act = proKLK7 zymogen activators, primary screen, biochemical, fluorescence intensity; purified proKLK7, EDANS-DABCYL substrate fluorescence; 100% is mature enzyme control, 0% vehicle; hit rate 0.9% among 370,000; activation, % at 7 µM;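 active = activation above the mean of all tested compounds plus 3 SD, computed per campaign excluding outliers beyond control limits, cut at about 13% in these data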
ADAM10 inh = human ADAM10 inhibitors, primary screen, biochemical, QFRET, HTS; recombinant ADAM10, EDANS/DABCYL FRET peptide cleavage, 3 h; inhibition, % at 7 µM; hit rate 0.62% among 370,000;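 active = inhibition above a per-campaign cutoff equal to the mean of compounds falling between control-based bounds plus 3 SD, cut at about 20% in these data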;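 note: 0% = DMSO wells while the 100% control is not disclosed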
Target sequence (O14672 214-748 limits assumed): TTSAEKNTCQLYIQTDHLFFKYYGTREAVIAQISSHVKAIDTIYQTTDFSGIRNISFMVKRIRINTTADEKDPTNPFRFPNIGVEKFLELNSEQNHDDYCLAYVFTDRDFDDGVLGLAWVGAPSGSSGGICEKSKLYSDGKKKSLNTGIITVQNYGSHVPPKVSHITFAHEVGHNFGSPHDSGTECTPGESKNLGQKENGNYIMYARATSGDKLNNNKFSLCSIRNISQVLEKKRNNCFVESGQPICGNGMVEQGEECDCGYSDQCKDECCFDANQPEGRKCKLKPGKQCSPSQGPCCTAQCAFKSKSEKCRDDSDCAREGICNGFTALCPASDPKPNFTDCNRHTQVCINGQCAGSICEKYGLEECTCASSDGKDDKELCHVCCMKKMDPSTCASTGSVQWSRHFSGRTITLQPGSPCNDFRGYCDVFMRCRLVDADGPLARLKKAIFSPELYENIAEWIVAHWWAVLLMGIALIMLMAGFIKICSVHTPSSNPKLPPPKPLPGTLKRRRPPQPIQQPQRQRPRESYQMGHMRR
CendR NRP1 mod = modulators of CendR peptide binding to NRP-1, primary screen, biochemical, fluorescence polarization, uHTS; FAM-RPARPAR peptide binding to NRP-1; inhibition, % at 25 µM; hit rate 0.85% among 360,000;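 active = inhibition or corrected inhibition above about 18%, plus a signal ratio from 0.5 to 1.5, limit read from the data, passing the limit was not always enough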
hGIII sPLA2 conf = human group III sPLA2 inhibitors, confirmation, biochemical, QFRET, triplicate; hit rate 34% among 2,000; inhibition, % at 12.2 µM; recombinant hGIII-sPLA2, BODIPY PC-A2 QFRET fluorescence; shares compounds with sPLA2-III inh;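 active = mean inhibition across triplicates above the hit cutoff set in the earlier primary screen, cut at about 19% in these data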;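 note: 0% = enzyme with DMSO and 100% = DMSO wells lacking enzyme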
BODIPY interf = 535nm fluorescence optical interference, confirmation, artefact control for HGIII-sPLA2 inhibitor project, biochemical, QFRET; BODIPY FL product fluorescence interference; hit rate 8.5% among 2,000; shares compounds with sPLA2-III inh; AID 743282, 2014; inhibition, % at 12.2 µM;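 active = average inhibition above the solvent-only control mean plus 3 SD, cut at about 6% in these data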;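 note: 0% = DMSO with substrate plus product and 100% = DMSO with substrate alone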
BODIPY interf DR = 535nm fluorescence optical interference, dose response, artefact control for HGIII-sPLA2 inhibitor project, biochemical, QFRET; shares compounds with sPLA2-III inh; BODIPY FL product fluorescence interference, cell-free; IC50, µM; 240 tested, under 10 active;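 active = IC50 at or below 10 µM; inactive = IC50 above 10 µM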
The depositor's hits bear a star; i = inactive; . = no result shown.

SMILES	sPLA2-III inh	ADAM17 inh	KLK7 zymogen act	ADAM10 inh	CendR NRP1 mod	hGIII sPLA2 conf	BODIPY interf	others
NC(=O)Cc1cn(-c2ncc(C(F)(F)F)cc2Cl)c2ccccc12	34*	-4	0	2	-13	14	-11
Cc1nn(-c2ccccc2)c2sc(C(=O)NCc3ccc4c(c3)OCO4)cc12	-15	6	0	12	.	.	.
O=C(O)c1ccc(N=c2oc3cc(O)ccc3cc2C(=O)NCc2ccccc2)cc1	2	i	5	i	-111	.	.
Cc1ccccc1S(=O)(=O)/N=C(/c1ccccc1)N1CCOCC1	12	-5	1	6	15	.	.
CN[C@H]1C[C@H]2c3cc(-c4ccccc4C)ccc3CCN2C[C@H]1[C@H](C)O	3	-2	1	-9	.	.	.
O=C(NNC(=S)NCc1ccccc1)c1ccccc1OC(F)F	20*	4	0	6	-7	31*	3	BODIPY interf DR=>122
Cc1cc(C)nc(N/N=C/c2cccc3ccccc23)n1	19*	-5	0	-3	3	-3	-2
C=CCNC(=S)NNC(=O)c1csc(C)c1C	24*	-1	0	13	-2	21*	-7
O=C(OCCCN1CCC2(CCC(c3ccccc3)CC2)C1=O)c1ccccc1 (centres undefined)	-4	5	1	7	.	.	.
Cc1ccccc1NC(=O)NNC(=O)c1ccc2ccccc2c1O	39*	-116	0	-353	-5	28*	1	BODIPY interf DR=>122
C/C(=N\Nc1ncc(Cl)cc1Cl)c1ccc2c(c1)OCO2	20*	-2	0	-7	2	4	-5
COC(=O)c1ccc(Nc2nnc(-c3ccc(C)c(S(=O)(=O)NCC4CCCO4)c3)c3ccccc23)cc1 (centres undefined)	10	-5	-1	-17	4	.	.
COc1ccc(/C=C/C(=O)NC(=S)NNC(=O)Cc2cccs2)cc1OC	14	-7	-1	-10	3	.	.
COc1ccc(C(=O)NC(=S)NNC(=O)c2c(-c3ccccc3)noc2C)cc1OC	20*	2	0	5	13	29*	-10	BODIPY interf DR=>122
CCN(CC)S(=O)(=O)c1ccc(-c2nnc(SCC(=O)N3c4ccccc4CC3C)o2)cc1 (centres undefined)	5	-4	0	4	-16	.	.
CC(C)(C)NC(=S)NNC(=O)c1ccccc1Cl	22*	6	0	8	-1	23*	-5
Cc1ccc(C)c(NC(=S)N2C3CCCC2CC(NC(=O)C2CC2)C3)c1 (centres undefined)	21*	-2	0	-6	8	2	-1
CN1C(=O)c2cc(NC(=O)Nc3ccccc3)ccc2OC[C@H]2O[C@@H](CC(=O)Nc3cc(F)ccc3F)CC[C@@H]21	-15	-3	0	4	.	.	.
OC[C@H]1CC[C@@H]2O[C@H](CCc3ccc(-c4ccc(F)cc4)cc3)[C@H](n3cc(C4CC4)nn3)C[C@@H]2O1	-11	3	0	4	.	.	.
Cn1c(-c2cccc3ccccc23)n[nH]c1=S	20*	-2	0	-13	-10	5	-4
O=C(CSc1nc2ccccc2n1Cc1ccccc1Cl)N/N=C\c1cccc(Oc2ccccc2)c1	-3	2	0	-6	.	.	.
CC(=O)CC[C@@H]1CC[C@]2(CCCN(C(=O)C3CCCCC3)C2)O1	4	-2	0	-3	.	.	.
Cc1ccc(NC(=O)CN2CCCC2)cc1	79*	4	0	13	-73	6	-4
COc1ccc2c(-c3ccccc3)cc(SCC(N)=O)nc2c1	20*	-20	-1	-39	-120	4	-17
O=c1oc2ccccc2cc1-c1csc(NN=C2CCCC2)n1	20*	-21	2	-49	-13	7	-3
SMILES	sPLA2-III inh	ADAM17 inh	KLK7 zymogen act	ADAM10 inh	CendR NRP1 mod	hGIII sPLA2 conf	BODIPY interf	others
COc1cc(CNc2ccc3[nH]c(=O)[nH]c3c2)ccc1OCc1ccccc1F	24*	-49	-1	-181	-4	24*	-1
O=C(NNC(=S)NC(=O)c1ccccc1)c1cccc([N+](=O)[O-])c1	25*	-3	0	7	7	25*	-1
CCOc1cc(C(=O)NC)cc(OCC)c1OCC	20*	-5	-1	-5	-13	-5	-7
CN1C(=O)c2ccccc2NC(=O)[C@]12O[C@@H]2c1cccc(O)c1	-12	-3	-1	-19	-60	.	.
COc1ccc(CC(N)c2csc(NC(=O)c3cc(C(C)(C)C)nn3Cc3ccccc3)n2)cc1 (centres undefined)	24*	2	-1	-12	-20	4	-5
COC(=O)c1ccc(NC(=S)NC(=O)c2cccnc2)cc1	21*	-3	0	-1	2	13	-4
c1coc(CNc2ncnc3[nH]ncc23)c1	6	-4	-1	-1	2	.	.
Cc1cc(N2CCN(CC(C)(C)O)C[C@H]2C)ccc1N1CCN(Cc2ccccc2)[C@H](C)C1	11	-9	0	-18	.	.	.
Cc1n[nH]c(=S)n1/N=C/c1ccccc1OCc1ccc(Cl)cc1Cl	20*	-6	1	-5	2	17	5
O=C(CSc1nc2ccccc2nc1N1CCCCC1)N1CCN(S(=O)(=O)c2ccccc2)CC1	12	-4	-8	-20	.	.	.
Cc1cccc(NC(=O)CN2CCN(C(=O)C3CCC3)CC2)c1C	21*	-1	0	-13	8	-7	-5
O=C(CCNC(=O)c1ccccc1Cl)Nc1cccc(C(F)(F)F)c1	-6	-1	-1	-3	-4	.	.
O=C(NNC(=S)Nc1ccc(F)cc1)C1[C@H]2CCCC[C@@H]12 (some centres undefined)	25*	4	0	13	9	22*	3
CC(/C=C1\SC(=O)N(CC(=O)Nc2ccc(O)cc2)C1=O)=C\c1ccccc1	-22	3	1	8	0	.	.
Cc1ccc(-c2csc(NCCc3nc4cc(Cl)c(Cl)cc4n3CCCO)n2)cc1	-8	3	1	10	2	.	.
